This is a sample that favours compounds with a hit; in the whole collection about 18% have one here.
DT40 TDP1 no CPT = qHTS for Inhibitors of human tyrosyl-DNA phosphodiesterase 1 (TDP1): qHTS in cells in absence of CPT | DT40 Tdp1-/- hTDP1 cells, no CPT, ATP luminescence, 48 h | Potency, µM (titrated, usually from 46.2 µM), without a hit: at the highest dose activity change, negative = growth inhibition, actives largely listed as inhibitors | 15% of 420,000 active; also: potency is read from the fitted curve at half-maximal effect; nearly all actives have a fitted effect of over 55% in size
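Compound effects on proliferation are scored in DT40 Tdp1-/-;hTDP1 cells in the absence of CPT. ATP levels (CellTiter-Glo luminescence) are recorded after a ≥48 hr, 37 °C incubation.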
IL1B secr inh = inhibitors of inflammasome signaling (IL-1 beta secretion); THP-1 LPS/ATP IL-1B secretion, AlphaLISA, 16 h; stronger effect = lower value; activity change, % at 57.5 µM; 4.7% of 360,000 active; in the data active = activity change below about -50%; inconclusive = mostly about -30% to -49%
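THP-1 cells pretreated 1 hr with compounds (up to 57.5 uM final), then stimulated with LPS (250 ng/mL final) plus ATP (1.25 mM final); secreted IL-1B measured by AlphaLISA after 16 hr, decreased signal indicating inhibition.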
LDHA block = LDHA (human) enzyme inhibition | P00338 | purified LDHA, NADH/diaphorase-resazurin fluorescence; stronger effect = lower value | activity change, % (values are at about 110 or 230 µM) | 0.15% of 480,000 active | AID 1347041; in the data active = activity change below about -30%; inconclusive = mostly about -25% to -30%;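 also: plate controls were DMSO wells for no effect and wells without enzyme for full effect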
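Human LDH5 (2 nM) was incubated with 0.06 mM NADH and 0.2 mM pyruvate for 5 min at room temperature in Tris pH 7.4. Remaining NADH was coupled through diaphorase/resazurin, and resorufin fluorescence was read at 0 and 20 min.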
RORgamma inh = inhibitors of mouse ROR gamma transcriptional activity. Drosophila S2 Gal4-RORgamma UAS-luciferase reporter, 20 h. Potency, µM (top dose mostly 53.6 µM), for inactives: at the top dose activity change, negative = inhibition, hits mostly inhibitors. 5.4% of 310,000 active; also: potency is read from the fitted curve at half-maximal effect; nearly all actives have a fitted effect of over 60% in size
Target sequence (P51450 whole entry, looked up, the tested form may be a part): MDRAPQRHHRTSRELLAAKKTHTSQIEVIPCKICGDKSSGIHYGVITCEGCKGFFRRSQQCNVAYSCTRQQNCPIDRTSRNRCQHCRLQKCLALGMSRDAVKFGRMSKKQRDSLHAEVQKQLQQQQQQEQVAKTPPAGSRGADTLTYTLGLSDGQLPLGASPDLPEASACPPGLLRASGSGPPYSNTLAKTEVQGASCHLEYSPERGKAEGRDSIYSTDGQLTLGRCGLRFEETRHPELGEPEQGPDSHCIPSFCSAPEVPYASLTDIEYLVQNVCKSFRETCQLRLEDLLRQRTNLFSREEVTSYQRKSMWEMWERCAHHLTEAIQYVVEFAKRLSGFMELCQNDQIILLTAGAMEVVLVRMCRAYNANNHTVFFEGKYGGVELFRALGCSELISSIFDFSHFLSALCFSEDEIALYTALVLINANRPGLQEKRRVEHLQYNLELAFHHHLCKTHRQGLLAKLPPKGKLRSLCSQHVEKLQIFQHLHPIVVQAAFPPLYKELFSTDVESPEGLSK
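Using a luciferase readout, inhibitors were identified by reduced reporter activity in Drosophila cells coexpressing a copper-inducible Gal4–ROR gamma fusion and UAS-driven Photinus luciferase, incubated 20 hr after 700 uM copper sulfate.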
TDP1 cell CPT = DT40-hTDP1 cell growth loss with CPT; AID 686979; chicken DT40 Tdp1-/-;hTDP1 cells + 20 nM CPT, ATP luminescence, 48 h; Potency, µM (doses to about 46.2 µM), for inactives: at the top dose activity change, negative = growth inhibition, hits mostly inhibitors; 12% of 420,000 active; also: potency is read from the fitted curve at half-maximal effect; nearly all actives have a fitted effect of over 55% in size
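Chicken DT40 Tdp1-/- cells complemented with human TDP1, 400 cells/well, exposed to compounds plus 20 nM camptothecin for at least 48 h at 37 C; viability read as ATP content by CellTiter-Glo luminescence.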
VP16 counter = Gal4-VP16 reporter inhibition counter-screen | Drosophila S2 Gal4-VP16 UAS-luciferase, luminescence, 20 h | Potency, µM (doses to about 53.6 µM), without a hit: at the highest dose activity, negative = inhibition, hits mostly inhibitors | 3.5% of 310,000 active | AID 2546;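 also: Gal4-VP16 expression switched on by copper sulfate through the metallothionein promoter; potency is read from the fitted curve at half-maximal effect; nearly all actives have a fitted effect of over 50% in size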
* marks the source's active call; other numbers are inactive results; ? = inconclusive; nt = no result given. Unless noted, calls follow the shape of the dose curve; as a rule, active = well fitted curve in the direction sought with a large enough effect; inconclusive = small, poorly fitted or top-dose-only effect, or another doubt; inactive = no such curve, though single readings can be large; an effect the other way counts as inactive or inconclusive. Unless noted, % is scaled to controls: 0 for no effect and ±100 for the full control effect.

SMILES | DT40 TDP1 no CPT | IL1B secr inh | LDHA block | RORgamma inh | TDP1 cell CPT | VP16 counter
N#Cc1nc(-c2ccc(S(=O)(=O)N3CCCCCC3)cc2)oc1NCc1ccc2c(c1)OCO2 | nt | nt | 1 | nt | nt | nt
CCNc1nc(C#N)nc(N2CCCCC2)n1 | ? | nt | -1 | nt | ? | nt
CN(C)c1ccc(/C=N/NC(=O)c2ccc(CN3CCOCC3)cc2)cc1Br | -30% | -10 | 4 | 8% | 5% | 16%
Cc1ccc(NC(=O)C(C)Sc2ccc(C(F)(F)F)cn2)cc1 (stereo unspecified) | nt | nt | 1 | nt | nt | nt
Cc1ccccc1Nc1nnc(-c2ccc(C)c(S(=O)(=O)NCCO)c2)c2ccccc12 | nt | nt | 1 | nt | nt | nt
COc1ccc(S(=O)(=O)N2CCN(Cc3cccc(F)c3)CC2)cc1 | 29µM* | -23 | -18 | nt | -4% | nt
Cc1ccccc1NC(=O)CN1CCC(n2nnc3ccccc32)CC1 | -29% | -28 | -4 | 23% | -13% | 0%
C/C=C/C1=CC(=O)C[C@H](c2ccc(OC)c(OC)c2)C1 | ? | -97* | 0 | nt | ? | nt
O=C1/C(=C/c2ccc(OCc3ccccc3)cc2)CCc2ccccc21 | nt | nt | 7 | nt | nt | nt
COc1ccccc1N1CCN(C(=O)c2ccc(C(C)(C)C)cc2)CC1 | 5.8µM* | -11 | 2 | -44% | 4.6µM* | -8%
O=C(c1ccc2c(c1)N(Cc1ccc(Cl)cc1)C(=O)c1ccccc1S2(=O)=O)N1CCC(Cc2ccccc2)CC1 | 18µM* | nt | -7 | nt | 10µM* | nt
CCc1nc2c(OCc3ccc(F)cc3)cccn2c1N(C)C(=O)C(C)C | ? | 2 | -2 | nt | -25% | nt
CCC(C)NS(=O)(=O)c1ccc(S(=O)(=O)N(CCc2ccc(OC)c(OC)c2)Cc2cccs2)cc1 (stereo unspecified) | 7.3µM* | -15 | 1 | 44% | 10µM* | ?
NC(=S)n1[nH]c(-c2ccc([N+](=O)[O-])cc2)c(N=Nc2cccc(Cl)c2)c1=O | 6.5µM* | ? | -7 | 0.4µM* | 8.2µM* | 7.1µM*
COc1ccc(CCNC(=O)C2CCN(C(=O)c3ccc(C(C)(C)C)cc3)CC2)cc1OC | ? | 4 | -3 | ? | ? | 14%
COc1ccc(-c2n[nH]c(=S)n2-c2ccc3c(c2)OCCO3)cc1 | ? | 17 | -2 | 2.8µM* | ? | ?
N#C/C(=C\c1cccnc1)C(=O)Nc1ccccc1[N+](=O)[O-] | -19% | 43 | 0 | 40% | ? | -5%
COC(=O)c1ccc2nc(-c3ccc(F)cc3)c(CC3CCCCC3)n2c1 | 21µM* | 45 | 4 | nt | 26µM* | nt
CCCOc1cccc(-c2nn(-c3ccccc3)cc2/C=C(\C#N)C(=O)NCCCn2ccnc2)c1 | ? | -58* | 0 | -21% | ? | ?
CC(Cc1ccccc1)NC(=O)CC(c1ccccc1)c1ccccc1O (stereo unspecified) | ? | ? | -8 | 10% | 1% | 0%
COc1ccccc1N1CCN(S(=O)(=O)c2cc(-c3cc(C)no3)ccc2C)CC1 | 18µM* | nt | 3 | nt | 21µM* | nt
COc1ccc(N2C(=O)/C(=C/c3ccc([N+](=O)[O-])cc3)C=C2c2ccccc2)cc1 | 2.9µM* | ? | 2 | 31% | 3.7µM* | 1%
Cc1cnc2c(S(=O)(=O)NC3CCCCNC3=O)cccc2c1 (stereo unspecified) | nt | nt | 5 | nt | nt | nt
CC(c1ccccc1)N(CC(=O)NC1CCCCC1)S(=O)(=O)c1cccc(C(F)(F)F)c1 (stereo unspecified) | 16µM* | -62* | -1 | 7% | ? | 3%
COCCCNC(=O)C[C@@H]1C[C@@]2(C(=O)OC)CCCCC=C2N(Cc2ccccc2)C1=O | -10% | -3 | -2 | nt | -3% | nt
SMILES | DT40 TDP1 no CPT | IL1B secr inh | LDHA block | RORgamma inh | TDP1 cell CPT | VP16 counter
CC(C(=O)N1CCc2ccccc21)n1cccc1 (stereo unspecified) | -19% | 3 | -3 | 0% | ? | 0%
CCn1cnc2c1c(=O)n(CC(=O)Nc1ccc(N3CCCC3=O)cc1)c(=O)n2Cc1ccccc1 | nt | nt | 0 | nt | nt | nt
O=C1[C@@H]2[C@@H]3C[C@@H]([C@H]4ON=C(c5ccc(Cl)cc5Cl)[C@@H]34)[C@@H]2C(=O)N1C1CCCCC1 | ? | -55* | 2 | ? | ? | -1%
COc1ccc(/C=N/NC(=O)c2ccc(C)cc2)cc1CN1CCN(c2ccc(F)cc2)CC1 | ? | -18 | -3 | -34% | -5% | -3%
CCn1c(C)cc(/C=C2/SC(=O)N(C(C)C(=O)OC)C2=O)c1C (stereo unspecified) | 21µM* | -5 | 5 | ? | ? | -5%
COc1ccc2c(C)c(CC(=O)NCc3ccccc3)c(=O)oc2c1C | nt | nt | -1 | nt | nt | nt
Cc1ccc(C(=O)NCC(O)c2ccc(F)cc2F)cn1 (stereo unspecified) | nt | nt | -13 | nt | nt | nt
CCOC(=O)C1=C(CS(=O)(=O)c2ccc(C(C)(C)C)cc2)NC(=O)NC1c1cccc(OC)c1 (stereo unspecified) | 16µM* | nt | 3 | nt | 16µM* | nt
COc1cccc(CNC(=O)c2ccc3c(c2)c(C)c(C)n3Cc2ccccc2)c1 | 18µM* | nt | -5 | nt | 16µM* | nt
CCCN(C)c1ccc(/C=N/NC(=S)Nc2cccc(CC)c2)cc1 | nt | nt | 0 | nt | nt | nt
Cc1ccc(CN2CCC(c3nc4ccc(Cl)cc4[nH]3)CC2)cc1 | 16µM* | nt | -1 | -13% | 16µM* | -4%
CCCCCCCC1C(=O)CC(c2ccccc2)NC1c1ccccc1 (stereo unspecified) | nt | nt | 0 | nt | nt | nt
Fc1c(F)c(F)c(/C=N/NC(=S)Nc2cccnc2)c(F)c1F | 18µM* | -102* | -4 | 2.5µM* | ? | 3.5µM*
CCOC(=O)c1sc(NC(=O)c2ccc(S(=O)(=O)N3CCCCCC3)cc2)nc1-c1ccccc1 | 1µM* | 10 | 3 | -11% | ? | 7%
Cc1cc(N2CCN(S(=O)(=O)c3ccc(Cl)c(Cl)c3)CC2)nc(C(C)C)n1 | nt | nt | -3 | nt | nt | nt
CC(C)(C)OC(=O)NCCc1nnc(SCC(=O)c2ccc(Cl)cc2)o1 | ? | -17 | -11 | ? | 23µM* | ?
CC(CCc1ccco1)NC(=O)C1CCN(c2ccc3nnc(C(F)(F)F)n3n2)CC1 (stereo unspecified) | nt | nt | -11 | nt | nt | nt
